Data published in PubChem BioAssay (Tox21).
Results filed as inconclusive are left out. A call without a number means that no potency is given here. The source made the active and inactive calls. Calls come from the whole dose curve; as a rule, active = well fitted activation curve with a large enough effect in the signal ratio in the repeat runs (not every such curve was filed as active); inconclusive = weak or mixed curves; inactive = flat fitted curve, though single readings scatter; the % refers to the signal ratio.

test: qHTS assay to identify small molecule agonists of H2AX (AID 1224845); settings: CHO-K1 phospho-H2AX Ser139 HTRF, 3 h; series mostly up to 154 µM
Description: National Center for Advancing Translational Sciences [NCATS]
NIH Chemical Genomics Center [NCGC]
U.S. Environmental Protection Agency [EPA]
National Institutes of Environmental Health Sciences [NIEHS]
National Toxicology Program [NTP]
U.S. Food and Drug Administration [FDA]
HTRF phospho-H2AX (Ser139) assay (Cisbio Bioassays, US) enables the quantitative detection of the histone variant H2AX when phosphorylated on serine 139. When double-stranded DNA breaks, either by ionizing radiation or endogenous physiological processes, H2AX becomes phosphorylated at Ser139. This phospho-Ser139 serves as a sensitive biomarker for the detection of such breaks, localizing the site of DNA repair. So, HTRF phospho-H2AX Ser139 is a pertinent assay to study genome stability, the cell cycle, DNA repair, and it serves as a biomarker for cancer, and to understand aging. Wild type CHO-K1 cells were used to identify the inducers of Phospho-H2AX Ser 139 from the Tox21 10K compound collections.
Tox21 Assay Protocol Summary:
The CHO-K1 cells suspended in culture medium containing 10% FBS were dispensed at 1000 cells/ 3 ul/well in 1536-well white wall/solid bottom plates (Greiner Bio-One North America, NC) using a Multidrop Combi (Thermo Fisher Scientific Inc., Waltham, MA). After the assay plates were incubated at 37C overnight, 23 nl of compounds at 15 concentrations (from 5-48 columns) or positive control (from 1 to 4 columns) were transferred to the assay plates using a Pintool station (Wako, San Diego, CA) into each well resulting in a final DMSO concentration of 0.76%. After 3hr incubation at 37C, 1 uL/well Supplemented Lysis buffer (diluted 100 fold blocking reagent in lysis buffer) (HTRF Phospho-H2A.X (S139) Assay kit from Cisbio US Inc., Bedford, MA) was added using a Flying Reagent Dispenser (FRD) (Aurora Discovery, CA). After 10sec spin at 1000 rpm in a plate centrifuge, the assay plates were incubated at room temperature for 30 min. Then followed by the addition of 1 uL/well detection buffer (containing a mixture of two antibodies, one labeled with cryptate, Anti pH2AX (S139)-K and another labeled with d2, Anti H2AX-d2) using FRD. After incubation at room temperature for 24 hr, the time resolved fluorescence at excitation 320 nm and emissions at 665 nm and 620 nm was measured using an Envision plate reader (PerkinElmer, Waltham, MA).
Potency is the fitted concentration of half-maximal effect.

Which Potency does the source give for c1ccc(OCc2ccc(CCCN3CCOCC3)cc2)cc1 here?
The Potency was “inactive”.

Which Potency does the source give for CCCCOC(=O)/C=C\C(=O)OCCCC here?
The Potency was “inactive”.

For CC(=O)O[C@H]1C[C@@H]2CC[C@@H]3[C@H](CC[C@@]4(C)[C@H]3C[C@H]([N+]3(C)CCCCC3)[C@@H]4OC(C)=O)[C@@]2(C)C[C@@H]1N1CCCCC1, which Potency is on record?
Its Potency is “inactive”.

Which Potency does the source give for O=C=NC1CCC(CC2CCC(N=C=O)CC2)CC1 (stereo not given) here?
Its Potency is “inactive”.

Which Potency does the source give for CC(C)(Oc1ccc(Cl)cc1)C(=O)OCCCOC(=O)C(C)(C)Oc1ccc(Cl)cc1 here?
Its Potency is “inactive”.

For CCCC(=O)OCC, which Potency is on record?
The Potency was “inactive”.

With Cn1c(NCCN(CCO)CCCc2ccc([N+](=O)[O-])cc2)cc(=O)n(C)c1=O as the compound, how does the Potency read?
The Potency was “inactive”.

With CN(C)CC[C@@H](c1ccc(Br)cc1)c1ccccn1 as the compound, how does the Potency read?
Its Potency is “inactive”.

For Cc1ccc2c(ccc3ccccc32)c1, which Potency is on record?
The Potency was “inactive”.

For NC1CCN(c2nc3c(cc2F)c(=O)c(C(=O)O)cn3-c2ccc(F)cc2F)C1 (stereo not given), which Potency is on record?
The Potency was “inactive”.

Which Potency does the source give for CC(C)(C)c1cc(CO)cc(C(C)(C)C)c1O here?
Its Potency is “inactive”.

For Cc1c(Cn2ccnc2)c2ccccc2n1CCC(=O)O, which Potency is on record?
The Potency was “inactive”.

Which Potency does the source give for Cc1ncsc1CCO here?
Its Potency is “inactive”.

For O=C(O)[C@@H]1[C@H]2C[C@H]3c4[nH]c5ccccc5c4CCN3C[C@@H]2CC[C@@H]1O, which Potency is on record?
The Potency was “inactive”.

With CC(C)CCCC(C)CCO (stereo not given) as the compound, how does the Potency read?
The Potency was “inactive”.

Which Potency does the source give for CC(CN)CCCN (stereo not given) here?
The Potency was “inactive”.

Which Potency does the source give for Nc1nc(N)c(-c2ccccc2)s1 here?
The Potency was “inactive”.

Which Potency does the source give for CC(C)CC=O here?
The Potency was “inactive”.

With CN(C)CCCNCCCN as the compound, how does the Potency read?
Its Potency is “inactive”.

For CC(=O)NCCCS(=O)(=O)O, which Potency is on record?
Its Potency is “inactive”.

Which Potency does the source give for NCCCOCCOCCOCCCN here?
The Potency was “inactive”.

For CCCCCCCC/C=C\CCCCCCCC(N)=O, which Potency is on record?
Its Potency is “inactive”.

Which Potency does the source give for CCCCOC(=O)c1ccccc1C(=O)OCC(CC)CCCC (stereo not given) here?
Its Potency is “inactive”.

Which Potency does the source give for O=C(Nc1ccccc1)OCC(CN1CCCCC1)OC(=O)Nc1ccccc1 (stereo not given) here?
The Potency was “inactive”.

With O=C(Cl)c1ccc([N+](=O)[O-])cc1 as the compound, how does the Potency read?
The Potency was “inactive”.

With Cc1ccc(C(N)=O)cc1N as the compound, how does the Potency read?
Its Potency is “inactive”.

For O=[N+]([O-])c1cccc(Cl)c1Cl, which Potency is on record?
Its Potency is “inactive”.

For CCCCCCCCCCCCCCC1CO1 (stereo not given), which Potency is on record?
The Potency was “inactive”.

With Cc1ccc(O)c([C@H](CCN(C(C)C)C(C)C)c2ccccc2)c1 as the compound, how does the Potency read?
The Potency was “inactive”.

Which Potency does the source give for O=C(O)COC(=O)Cc1ccccc1Nc1c(Cl)cccc1Cl here?
Its Potency is “inactive”.

With CCCCCCCCCO as the compound, how does the Potency read?
The Potency was “inactive”.

For O=C1CCCCCO1, which Potency is on record?
Its Potency is “inactive”.

For Oc1ccc(Sc2ccc(O)cc2)cc1, which Potency is on record?
Its Potency is 83.9 µM (active).

Which Potency does the source give for O=c1[nH]cnc2ccccc12 here?
The Potency was “inactive”.

With Nc1cnn([C@@H]2O[C@H](CO)[C@@H](O)[C@H]2O)c(=O)n1 as the compound, how does the Potency read?
The Potency was “inactive”.

Which Potency does the source give for Cc1ccccc1N=Nc1ccc(N=Nc2c(O)ccc3ccccc23)c(C)c1 here?
The Potency was “inactive”.

For O=C(O)C(c1ccc(Cl)cc1)c1ccc(Cl)cc1, which Potency is on record?
Its Potency is “inactive”.

Which Potency does the source give for CCOc1cc(OCC)c(C(=O)CCC(=O)O)cc1OCC here?
The Potency was “inactive”.

For N#Cc1cc2ccccc2c2ccccc12, which Potency is on record?
Its Potency is “inactive”.

For CC1(C)[C@H]2CC[C@]1(C)[C@H](O)C2, which Potency is on record?
The Potency was “inactive”.
